Assay results published in PubChem BioAssay (EPA / NIEHS).
Results filed as inconclusive are left out. Active and inactive are the calls of the source. Rule for the calls: active = hit-call score of the fitted dose curve at least 0.9, where 1 is the maximum; inconclusive = response in the unintended direction; inactive = score below 0.9.

test: CCTE_Deisenroth_AIME_384WELL_CTox_Inactive: Cytotoxicity Assessment (CTOX) in CCTE's 384-well Estrogen Receptor Transactivation Assay without AIME metabolic competence (metabolism negative), Deisenroth Lab (AID 2284039);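 note: cell viability via live-cell protease substrate cleaved to fluorescent probe; loss of fluorescence signal means loss of viability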
Summary of the method: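 Metabolism-negative arm: chemicals (10-point, 0.002 - 200 uM) preincubated 2 h with alginate-water lids, medium moved onto VM7Luc4E2 cells for 24 h. Fluorescent live-cell protease readout; bidirectional curve fit.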

Row | Compound | outcome | AC50
1 | CC(C)CC(C)CC(O)CC(C)C (centres undefined) | inactive | 
2 | CN1C(=O)c2ccccc2C1=O | inactive | 
3 | CCCCCCC(C)(C)S | inactive | 
4 | CCCCCCCCC=CCCCCCCCC1=NCCN1CCO | inactive | 
5 | O=[N+]([O-])c1ccc(O)cc1C(F)(F)F |  | 34.9 µM (active)
6 | CCCCCCCCSCCO | inactive | 
7 | O=C1OC(=O)c2c(Cl)c(Cl)c(Cl)c(Cl)c21 | inactive | 
8 | Nc1ccccc1[N+](=O)[O-] | inactive | 
9 | Nc1ccc(N)c2c1C(=O)c1ccccc1C2=O |  | 28.9 µM (active)
10 | CCCCC(CC)COC(=O)c1ccc(O)cc1 (centres undefined) |  | 61.6 µM (active)
11 | O=P(O)(O)O | inactive | 
12 | C=C(C)[C@@H]1CC=C(C)C(=O)C1 | inactive | 
13 | COc1ccccc1N=Nc1c(S(=O)(=O)O)cc2cc(S(=O)(=O)O)cc(NC(C)=O)c2c1O |  | 42.9 µM (active)
14 | Oc1ccc2cc(SSc3ccc4cc(O)ccc4c3)ccc2c1 | inactive | 
15 | Clc1ccc(C(c2ccccc2Cl)C(Cl)Cl)cc1 (centres undefined) |  | 152 µM (active)
16 | CCOC(=O)C1OC1c1ccccc1 (centres undefined) | inactive | 
17 | Nc1ccc2cc(S(=O)(=O)O)cc(O)c2c1N=Nc1ccccc1C(F)(F)F |  | 38.2 µM (active)
18 | O=C(O)c1ccc(O)cc1 | inactive | 
19 | O=C(CC(=O)c1ccccc1)c1ccccc1 | inactive | 
